# Laboratory results reported in PubChem BioAssay (EPA / NIEHS).
# “And” between values parts separate entries of the source, which are not always exact repeats. Identical values can stand only once. Inconclusive results are not listed. More than one record can exist for a structure, and the calls need not agree. The source made the active and inactive calls. The calls were made as follows: active = hit-call score of the fitted dose curve at least 0.9, where 1 is the maximum; inconclusive = response in the unintended direction; inactive = score below 0.9.
# Molecular target: human Peroxisome Proliferator-activated Receptor alpha (PPARa), PPARA (gene 5465) (UniProt Q07869)
# Test: ATG_PPARa_TRANS: Attagene TRANS-FACTORIAL HepG2 Assay for human Peroxisome Proliferator-activated Receptor alpha (PPARa) (AID 2283001);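 as to AC50: potency for gain of reporter signal over DMSO so agonist or activator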
# Description: ATG_TRANS is a cell-based, multiplexed-readout assay that uses HepG2, a human liver cell line, with measurements taken at 24 hours after chemical dosing in a 24-well plate.ATG_PPARa_TRANS is one of 30 assay component(s) measured or calculated from the ATG_TRANS assay. It is designed to make measurements of mRNA induction, a form of inducible reporter, as detected with fluorescence intensity signals by Reverse transcription polymerase chain reaction (RT-PCR) and Capillary electrophoresis technology.Data from the assay component ATG_PPARa_TRANS was analyzed into 1 assay endpoint. This assay endpoint, ATG_PPARa_TRANS, was analyzed in the positive analysis fitting direction relative to DMSO as the negative control and baseline of activity. Using a type of inducible reporter, measures of mRNA for gain-of-signal activity can be used to understand the reporter gene at the transcription factor-level as they relate to the gene PPARA. Furthermore, this assay endpoint can be referred to as a primary readout, because this assay has produced multiple assay endpoints where this one serves a reporter gene function. To generalize the intended target to other relatable targets, this assay endpoint is annotated to the nuclear receptor intended target family, where the subfamily is non-steroidal.
# Human liver HepG2 cells are transiently transfected with multiple reporter transcription units (MRTUs) in 6-well plates using FuGene 6 reagent (Roche; 3 ml FuGene/1 mg DNA). The MRTU constructs are regulated by a cis-regulating element (promoter). […] A major difference between the CIS and TRANS system is that in CIS activities of endogenous TFs are measured, whereas the TRANS assay evaluates changes in activities of exogenous, chimeric NR-Gal4 proteins. […] At the end of 24 hour incubation, total RNA was isolated using TriZol reagent (Invitrogen). The isolated RNA is then reverse-transcribed using oligo(dT) primer and Mo-MLV reverse transcriptase (Invitrogen) with DNAse I (Ambion) treatment for 30 min. The one-tenth of the produced cDNA was amplified by PCR using Taq DNA polymerase (Invitrogen) and two reporter sequence-specific primers. The PCR products were fluorescently labeled by primer extension with 6-arboxyfluorescein (6-FAM) 5'-labeled reporter sequence-specific primer (2 min at 95 C, 20 s at 68 C and 10 min at 72 C) and these products were digested with 5U of HpaI (New England Biolabs) for 2h at 37 C. The fragments were purified using Qiaquick PCR columns (Qiagen), analyzed on an ABI 3130xL genetic analyzer (Applied Biosystems) with peak positions identified by using a set of X-rhodamine (ROX)-labeled MapMarker1000 molecular weight standards (BioVentures). The raw capillary electrophoresis data was processed using Attagraph software (Attagene).
# human Peroxisome Proliferator-activated Receptor alpha (PPARa), PPARA (gene 5465), sequence (Q07869 whole entry, looked up): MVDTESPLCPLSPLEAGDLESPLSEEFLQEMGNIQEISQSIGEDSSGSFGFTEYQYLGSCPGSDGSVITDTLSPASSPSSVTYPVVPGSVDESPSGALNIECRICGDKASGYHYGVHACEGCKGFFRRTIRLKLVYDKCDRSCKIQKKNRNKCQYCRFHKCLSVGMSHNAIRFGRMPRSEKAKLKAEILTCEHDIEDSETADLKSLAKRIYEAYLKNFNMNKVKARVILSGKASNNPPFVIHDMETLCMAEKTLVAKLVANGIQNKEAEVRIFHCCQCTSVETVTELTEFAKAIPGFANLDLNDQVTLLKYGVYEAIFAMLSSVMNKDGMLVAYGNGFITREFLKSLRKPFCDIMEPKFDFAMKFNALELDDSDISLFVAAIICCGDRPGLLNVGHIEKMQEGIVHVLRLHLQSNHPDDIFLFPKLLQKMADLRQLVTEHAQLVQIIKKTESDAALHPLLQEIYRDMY
SMILES,outcome,AC50
C=CC(=O)OCC(F)(F)C(F)(F)C(F)(F)C(F)(F)COC(=O)C=C,inactive,–
O=C(CC(=O)C(F)(F)C(F)(F)F)C(F)(F)F,inactive,–
CC(=O)Nc1ccc(N=Nc2cc(C)ccc2O)cc1,inactive,–
O=C(C=Cc1ccccc1)OCC=Cc1ccccc1,inactive,–
O=C(O)C(F)(F)C(F)(F)F,inactive,–
CN(C)Cc1ccccc1O,inactive,–
O=S(=O)(O)C(F)(F)C(F)(F)C(F)(F)C(F)(F)C(F)(F)C(F)(F)C(F)(F)F,–,21.7 µM (active) and 24.7 µM (active)
CC(C)=CCCC(C)CCOC(=O)C(C)C (stereo not given),inactive,–
OCC(F)(F)C(F)(F)C(F)(F)C(F)F,inactive,–
CCCCCCOC(=O)c1ccccc1O,inactive,–
O=C(O)C(F)(F)C(F)(F)C(F)(F)C(F)(F)C(F)(F)C(F)(F)C(F)(F)C(F)(F)Cl,–,20.2 µM (active) and 18.8 µM (active)
CCCCC(CC)COP(=O)(O)OCC(CC)CCCC (stereo not given),–,16.5 µM (active)
O=C(O)C(F)(F)C(F)(F)C(F)(F)C(F)(F)C(F)(F)C(F)(F)C(F)(F)C(F)(F)C(F)(F)C(F)(F)C(F)(F)C(F)(F)F,inactive,–
OC[C@@H](O)[C@@H](O)[C@H](O)[C@@H](O)CO,inactive,–
CCCCCCCCC(F)(F)C(F)(F)C(F)(F)C(F)(F)C(F)(F)C(F)(F)F,inactive,–
COC(=O)CCC(F)(F)C(F)(F)C(F)(F)C(F)(F)F,inactive,–
FC(F)(F)C(F)(F)C(F)(F)C(F)(F)C(F)(F)C(F)(F)C(F)(F)Br,inactive,–
C=CC(=O)OCC(F)(F)C(F)(F)C(F)(F)C(F)(F)C(F)(F)C(F)(F)C(F)(F)F,inactive,–
O=C(O)C(F)(OC(F)(F)C(F)(OC(F)(F)C(F)(F)C(F)(F)F)C(F)(F)F)C(F)(F)F (stereo not given),inactive,108 µM (active)
O=C(Cl)C(F)(F)C(F)(F)C(F)(F)C(F)(F)C(F)(F)C(F)(F)C(F)(F)C(F)(F)F,–,10.3 µM (active)

SMILES,outcome,AC50
OCCCC(F)(F)C(F)(F)C(F)(F)C(F)(F)C(F)(F)C(F)(F)C(F)(F)F,inactive,–
CCCCOCCOCCOC(=O)CCCCC(=O)OCCOCCOCCCC,–,37.7 µM (active)
CO[Si](OC)(c1ccccc1)c1ccccc1,inactive,–
FC(F)(F)C(F)(F)C(F)(F)C(F)(F)C(F)(F)C(F)(F)CCS,inactive,–
N=C(N)C(F)(F)C(F)(F)C(F)(F)C(F)(F)C(F)(F)C(F)(F)C(F)(F)F,inactive,–
C=C(C)C(=O)OCC(F)(F)C(F)(F)C(F)(F)F,inactive,–
O=S(=O)(OCCOC(F)(F)F)C(F)(F)F,inactive,–
O=C(O)C(F)(F)C(F)(F)C(F)(F)F,inactive,–
CCCCCCOC(=O)c1ccccc1,inactive,–
FC(F)(F)C(F)(F)C(F)(F)C(F)(F)C(F)(F)C(F)(F)C(F)(F)C(F)(F)CCS,inactive,–
C=CC(F)(F)C(F)(F)C(F)(F)C(F)(F)C(F)(F)C(F)(F)C(F)(F)C(F)(F)F,inactive,–
FC(F)(I)C(F)(F)C(F)(F)C(F)(F)I,inactive,–
FC(F)(F)C(F)(F)C(F)(F)C(F)(F)C(F)(F)C(F)(F)CC1CO1 (stereo not given),inactive,–
OCC(F)(F)C(F)(F)C(F)(F)F,inactive,–
Cc1cccc(N(C)C)c1,inactive,–
FC(F)(F)C(F)(F)CNCC(F)(F)C(F)(F)F,inactive,–
O=C(O)C(F)(F)C(F)(F)OC(F)(F)F,inactive,–
FC1CC(F)(F)C(F)(F)C1(F)F (stereo not given),inactive,–
O=C(O)C(F)(F)C(F)(F)C(F)(F)C(F)(F)F,inactive,–
